Measured values reported in the supplement of paper PMC6853941.
Where a name gives a salt, the structure may show the parent alone. Values without a mark were called inactive.

System: MCF10A
Experiment: perturbation Mahalanobis distance of morphological profile vs DMSO controls (Mahalanobis distance (SD units)); higher = stronger morphological change, active = 7 or more
Conditions: screen batch: Batch1_Mahalanobis_Distance; 72 h
Procedure: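 MCF10A cells were seeded onto drugs dispensed acoustically into 384-well plates, using one dose per drug chosen from its human peak plasma concentration, and incubated for 72 h at 37 °C. Cells were stained for DNA, tubulin and mitochondria and imaged; 78 CellProfiler features were extracted, plate-normalised and compared with DMSO wells.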

In order of falling “perturbation Mahalanobis distance” value:
1. C[C@@](N)(Cc1ccc(O)c(O)c1)C(=O)O [Methyldopa] (118.4 µM)  3.81
2. Cn1nnc2c(C(N)=O)ncn2c1=O [Temozolomide] (70.6 µM)  3.51
3. CCN(CCO)CCCC(C)Nc1ccnc2cc(Cl)ccc12 (stereo not given) [Hydroxychloroquine] (1.5 µM)  3.38

Same assay, conditions: screen batch: Batch2_Mahalanobis_Distance; 72 h

In order of falling “perturbation Mahalanobis distance” value:
1. Cc1ccc(NC(=O)c2ccc(CN3CCN(C)CC3)cc2)cc1Nc1nccc(-c2cccnc2)n1 [Imatinib] (14 µM)  6.84
2. COc1cc(C(=O)NCc2ccc(OCCN(C)C)cc2)cc(OC)c1OC [Trimethobenzamide] (257.426.762 µM)  5.46
3. CC(c1cc2ccccc2s1)N(O)C(N)=O (stereo not given) [Zileuton] (105.4 µM)  5.1
4. COc1ccc(C[C@@H]2c3cc(OC)c(OC)cc3CC[N@+]2(C)CCC(=O)OCCCCCOC(=O)CC[N@@+]2(C)CCc3cc(OC)c(OC)cc3[C@H]2Cc2ccc(OC)c(OC)c2)cc1OC [Cisatracurium Besylate] (18.1 µM)  4.5
5. CO/N=C(\C(=O)N[C@@H]1C(=O)N2C(C(=O)O)=C(CSc3nnnn3C)CS[C@H]12)c1csc(N)n1 [Cefmenoxime] (183.8 µM)  4.1
6. Clc1ccc(C(c2ccccc2Cl)C(Cl)Cl)cc1 (stereo not given) [Mitotane] (62.5 µM)  4.02
7. C[C@@](N)(Cc1ccc(O)c(O)c1)C(=O)O [Methyldopa] (118.4 µM)  3.85
8. CCC1(c2ccccc2)NC(=O)N(C)C1=O (stereo not given) [Mephenytoin] (343.8 µM)  3.69
9. C#C[C@]1(O)CC[C@H]2[C@@H]3CCc4cc(O)ccc4[C@H]3CC[C@@]21C [Ethinyl Estradiol] (23 µM)  3.63
10. Nc1cc(N2CCCCC2)nc(N)[n+]1OS(=O)(=O)[O-] [Minoxidil Sulfate] (4.3 µM)  3.55
11. Cc1[nH]c(=O)c(C#N)cc1-c1ccncc1 [Milrinone] (5.9 µM)  3.46
12. O=[N+]([O-])c1cnc(CO)n1CCO [Hydroxymetronidazole] (58.4 µM)  3.44
13. N#C[C@@H]1C[C@@H]2C[C@@H]2N1C(=O)[C@@H](N)C12CC3CC(CC(O)(C3)C1)C2 [Saxagliptin] (0.38 µM)  3.33
14. Nc1ccn([C@H]2CC[C@@H](CO)O2)c(=O)n1 [Zalcitabine] (2.4 µM)  3.2
15. COc1ccccc1OCC(O)CN1CCN(CC(=O)Nc2c(C)cccc2C)CC1 (stereo not given) [Ranolazine] (37.4 µM)  3.08
16. O=C(Nc1ncc([N+](=O)[O-])s1)c1ccccc1O [Tizoxanide] (48.8 µM)  3
17. CCN(CCO)CCCC(C)Nc1ccnc2cc(Cl)ccc12 (stereo not given) [Hydroxychloroquine] (1.5 µM)  2.9
18. C[C@H](N[C@@H](CCc1ccccc1)C(=O)O)C(=O)N1CCC[C@H]1C(=O)O [Enalaprilat] (0.67 µM)  2.89
19. Cc1ccc(Nc2nccc(N(C)c3ccc4c(C)n(C)nc4c3)n2)cc1S(N)(=O)=O [Pazopanib] (132.6 µM)  2.85
20. CC[N+](C)(C)Cc1ccccc1Br [Bretylium Tosylate] (84.1 µM)  2.83
21. COc1cc2nc(N3CCN(C(=O)C4CCCO4)CC3)nc(N)c2cc1OC (stereo not given) [Terazosin] (1 µM)  2.82
22. Cc1oncc1C(=O)Nc1ccc(C(F)(F)F)cc1 [Leflunomide] (333.1 µM)  2.68
23. CN(C)CC[C@@H](c1ccc(Cl)cc1)c1ccccn1 [Dexchlorpheniramine] (0.15 µM)  2.67
24. CCCN[C@H]1CCc2nc(N)sc2C1 [Pramipexole] (0.15 µM)  2.65
25. O=C(O)P(=O)(O)O [Foscarnet] (887 µM)  2.62
26. O=C1[C@H](CC[C@H](O)c2ccc(F)cc2)[C@@H](c2ccc(O)cc2)N1c1ccc(F)cc1 [Ezetimibe] (0.87 µM)  2.59
27. CC(=O)O[C@H]1C[C@@H]2CC[C@@H]3[C@H](CC[C@@]4(C)[C@H]3C[C@H]([N+]3(C)CCCCC3)[C@@H]4OC(C)=O)[C@@]2(C)C[C@@H]1N1CCCCC1 [Vecuronium Bromide] (3.3 µM)  2.49
28. Cc1cc2cc3c(C)cc(=O)oc3c(C)c2o1 [Trioxsalen] (0.07 µM)  2.45
29. Cc1nc2n(c(=O)c1CCN1CCC(c3noc4cc(F)ccc34)CC1)CCCC2 [Risperidone] (73 µM)  2.4
30. CC(=O)O[C@@]12CO[C@@H]1C[C@H](O)[C@@]1(C)C(=O)[C@H](O)C3=C(C)[C@@H](OC(=O)[C@H](O)[C@@H](NC(=O)OC(C)(C)C)c4ccccc4)C[C@@](O)([C@@H](OC(=O)c4ccccc4)[C@H]21)C3(C)C [Docetaxel] (22.7 µM)  2.26
31. CCN(CC)C(=O)N1CCN(C)CC1 [Diethylcarbamazine] (6.3 µM)  2.16
32. Cn1nnc2c(C(N)=O)ncn2c1=O [Temozolomide] (70.6 µM)  2.12
33. OCCN1C[C@H](O)[C@@H](O)[C@H](O)[C@H]1CO [Miglitol] (45.4 µM)  2.1

In the case of N=C(N)c1ccc(OCCCCCOc2ccc(C(=N)N)cc2)cc1 [Pentamidine] (7.4 µM), the “perturbation Mahalanobis distance” value is reported as 9.96 (active).
With N[C@@H]1CONC1=O [D-Cycloserine] (98 µM) the “perturbation Mahalanobis distance” value was 9.13 (active).
With CC/C(=C(\c1ccc(O)cc1)c1ccc(OCCNC)cc1)c1ccccc1 [Endoxifen] (6.75 µM) the “perturbation Mahalanobis distance” value was 7.34 (active).
With NC(=O)NO [Hydroxyurea] (650 µM) the “perturbation Mahalanobis distance” value was 15.4 (active).
